In the supplement of paper PMC8728848:
About 410 targets per protein were measured; listed, in parts, are those with the strongest signals and a random draw of the rest.

Assays:
Experiment in all cases: glycan array binding signal (z-score within array); higher = stronger binding
Details in all cases: glycan notation: IUPAC condensed, linker removed
[1] = target: Fuc(a1-2)Gal
Method in brief: (§1)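 Negative Z-scores can be read as non-binding. The Z-score is calculated within each array and then averaged across arrays of one protein sequence at different concentrations or buffers and across linkers. Arrays, 3228 in all, were curated from the Consortium for Functional Glycomics database and kept only where the protein sequence was available.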

[2] = target: Fuc(a1-2)Gal(b1-3)GlcNAc
Method in brief: as §1

[3] = target: Fuc(a1-2)Gal(b1-4)[Fuc(a1-3)]GlcNAc
Method in brief: as §1

[4] = target: Fuc(a1-3)[Gal(b1-4)]GlcNAc
Method in brief: as §1

[5] = target: Fuc(a1-3)[Gal3S(b1-4)]Glc6S
Method in brief: as §1

[6] = target: Fuc(a1-3)[Gal3S(b1-4)]GlcNAc6S
Method in brief: as §1

[7] = target: Fuc(b1-3)GlcNAc
Method in brief: as §1

[8] = target: Gal(b1-3)Gal
Method in brief: as §1

[9] = target: Gal(b1-4)GlcNAc(b1-6)GalNAc
Method in brief: as §1

[10] = target: Gal3S(b1-4)GlcNAc
Method in brief: as §1

[11] = target: Gal3S6S(b1-4)GlcNAc6S
Method in brief: as §1

[12] = target: Gal4S(b1-4)GlcNAc
Method in brief: as §1

[13] = target: Gal6S(b1-4)Glc6S
Method in brief: as §1

[14] = target: GlcNAc(b1-3)Gal(b1-3)GalNAc
Method in brief: as §1

[15] = target: Man(a1-3)[Man(a1-6)]Man
Method in brief: as §1

[16] = target: Neu5Ac9Ac(a2-6)Gal(b1-4)GlcNAc
Method in brief: as §1

B1: Fap1 (Streptococcus parasanguis) (protein)
chain: KATSKGTEEKQDSVRENLDKMISEAEVLNDMAARKLITLDAEQQLELMKSLVATQSQLEATKNLIGDPNATVADLQIAYTTLGNNTQALGNELIKLNPNGQIYAVLNNTEASRAATLRSTTTGTKTTFTISDFSNGGTQYYWAGGNANNLKNPISSISAVYDSATGKISWTVEYDPTTILKSPALKTLKTYTGIYIDTSSDSKLSTPTNVLIDGAATNPVTNFYGNGSKGIEYVSKGTTKGVTKHTITFDTAFSGRANDLADLEIKMLAATTLSDPHFYEDGSKGNYGRYNGQTAPYVIANDSGTAIGGYQVSGVNADSIPSDTT
[1]
  glycan array binding signal (z-score): 1.54
[2]
  glycan array binding signal (z-score): 0.203
[3]
  glycan array binding signal (z-score): 0.342
[4]
  glycan array binding signal (z-score): 0.377
[5]
  glycan array binding signal (z-score): 0.012
[6]
  glycan array binding signal (z-score): 2.23
[7]
  glycan array binding signal (z-score): 0.144
[8]
  glycan array binding signal (z-score): -0.318
[9]
  glycan array binding signal (z-score): 0.546
[10]
  glycan array binding signal (z-score): -0.22
[11]
  glycan array binding signal (z-score): 1.8
[12]
  glycan array binding signal (z-score): 1.82
[13]
  glycan array binding signal (z-score): -0.521
[14]
  glycan array binding signal (z-score): 2.08
[15]
  glycan array binding signal (z-score): 0.624
[16]
  glycan array binding signal (z-score): 0.638
